Only some compounds are listed: those with a hit (about 7.3% of all), similar ones and a draw of the others.
NPC1 prom act: qHTS Assay for NPC1 Promoter Activators; Huh7 NPC1 promoter luciferase reporter, 24 h; hit rate 2.4% among 320,000; Potency, µM (doses to about 9.22 µM), inactives show at the highest dose activation, hits mostly activators; AID 485313, 2010; also: % of control where 0% means no effect; nearly all actives have a fitted effect of over 60% in size
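Readout is luciferase luminescence, reflecting NPC1 promoter activation in stably transfected Huh7 cells after 24 h compound exposure at 37 °C in reduced-serum medium with 10% FBS.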
Rab9 promoter act: qHTS Assay for Rab9 Promoter Activators; hit rate 2.8% among 320,000; Huh7 Rab9 promoter-luciferase reporter, luminescence, 24 h; Potency, µM (doses to about 9.22 µM), without a hit: at the top dose activation, negative = inhibition, hits mostly activators; also: % of control where 0% means no effect; nearly all actives have a fitted effect of over 60% in size
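Using Huh7 cells stably transfected with Rab9 promoter–luciferase, compounds were incubated 24 h at 37 °C, 5% CO2; luciferase luminescence was read 10 min after reagent addition.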
ELG1 genotoxic: qHTS screen for small molecules that induce genotoxicity in human embryonic kidney (HEK293T) cells expressing luciferase-tagged ELG1 | Potency, µM (titrated, usually from 46 µM), for the others: top-dose activity change, positive = activation, usual class: activators | hit rate 1.3% among 330,000 | AID 504466, 2011 | HEK293T ELG1-luciferase reporter, luminescence, 16 h; also: % of control where 0% means no effect; nearly all actives have a fitted effect of over 60% in size
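Genotoxic stress is detected as increased luminescence from luciferase-tagged ELG1 in HEK293T cells, measured with ONE-Glo after a 16 hr treatment at 37 °C.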
SMN2 splice enh: qHTS Assay for Enhancers of SMN2 Splice Variant Expression. hit rate 2.8% among 210,000. AID 1458, 2008. HEK293 SMN2-luciferase splicing reporter, luminescence, 30-36 h. Potency, µM (highest dose often 46.1 µM), without a hit: top-dose activity change, positive = activation, usual class: activators; also: % of control where 0% means no effect; nearly all actives have a fitted effect of over 55% in size
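HEK293 cells carry an SMN2 minigene-luciferase reporter in which exon 7 inclusion puts luciferase in frame. Cells were seeded at 2000 cells/well, attached for 10-12 hours, then exposed to compounds for 30-36 hours at 37C before ONE-Glo luminescence.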
FLuc counter: qHTS profiling assay for firefly luciferase inhibitor/activator using purifed enzyme and Km concentrations of substrates (counterscreen for miR-21 project); Luciferin 4-monooxygenase (Photinus pyralis), P08659; hit rate 6.9% among 360,000; purified FLuc, Km substrates, luminescence inhibition; Potency, µM (series often up to 57.5 µM), inactives show top-dose activity change, negative = inhibition, actives largely listed as inhibitors; AID 588342, 2011;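 also: plate controls were vehicle for no effect and reference inhibitor for full effect; nearly all actives have a fitted effect of over 55% in size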
Target sequence (P08659 whole entry, looked up): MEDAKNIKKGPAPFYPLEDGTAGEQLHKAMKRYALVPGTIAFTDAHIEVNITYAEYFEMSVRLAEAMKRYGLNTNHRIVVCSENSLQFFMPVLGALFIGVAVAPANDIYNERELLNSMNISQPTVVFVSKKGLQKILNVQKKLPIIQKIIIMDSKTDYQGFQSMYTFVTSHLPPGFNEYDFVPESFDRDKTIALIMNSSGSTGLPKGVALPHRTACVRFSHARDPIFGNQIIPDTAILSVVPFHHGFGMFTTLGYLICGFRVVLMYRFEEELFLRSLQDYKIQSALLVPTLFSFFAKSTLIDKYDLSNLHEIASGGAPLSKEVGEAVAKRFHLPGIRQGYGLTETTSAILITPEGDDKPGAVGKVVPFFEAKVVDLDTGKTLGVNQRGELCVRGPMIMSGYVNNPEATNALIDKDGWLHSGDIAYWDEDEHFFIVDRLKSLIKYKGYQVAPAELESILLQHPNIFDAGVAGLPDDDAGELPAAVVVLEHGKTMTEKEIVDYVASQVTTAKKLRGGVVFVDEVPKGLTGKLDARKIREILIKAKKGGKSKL
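Purified P. pyralis luciferase, 10 nM final, with Km-level 10 uM D-luciferin and 10 uM ATP in 50 mM Tris acetate pH 7.5, 10 mM Mg acetate, 0.01% Tween-20, 0.05% BSA; 6-point qHTS titration about 60 µM downward; luminescence read.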
Luc counter: Counterscreen for Luciferase (Kinase-Glo TM) Inhibition. hit rate 0.28% among 200,000. Luciferin 4-monooxygenase (Photuris pensylvanica), Q27757. Kinase-Glo luciferase, ATP luminescence, 8 min. Potency, µM (highest dose often 38.3 µM), without a hit: at the highest dose activity change, negative = inhibition, usual class: inhibitors; also: % is scaled to controls: 0 for no effect and ±100 for the full control effect; nearly all actives have a fitted effect of over 60% in size
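Light output from Kinase-Glo luciferase with luciferin and 10 uM ATP in 50 mM imidazole pH 7.2, KCl, MgCl2, Tween 20, BSA; compound pin-delivered, 8-min ambient incubation, then luminescence read.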
* marks the source's active call; other numbers are inactive results; u = inconclusive; x = no result given; [ ] = another dose, or the depositor's remark. Calls follow the shape of the dose curve; as a rule, active = well fitted curve in the direction sought with a large enough effect; inconclusive = small, poorly fitted or top-dose-only effect, or another doubt; inactive = no such curve, though single readings can be large; an effect the other way counts as inactive or inconclusive. Potency is read from the fitted curve at half-maximal effect.

SMILES	NPC1 prom act	Rab9 promoter act	ELG1 genotoxic	SMN2 splice enh	FLuc counter	Luc counter
COC(=O)c1ccc(COc2ccc(C(=O)c3ccccc3)cc2)o1	13.7%	11.9%	-7.7%	x	-11.7%	x
CN(C(=O)C1CCC(=O)N(Cc2cccc(F)c2)C1)C1CCCCC1 (configuration not stated)	3.16µM*	2.51µM*	u	x	16.9µM*	x
COc1ccc(N2CCN(c3cc(C)c4ccccc4n3)CC2)cc1	-11.5%	-0.1%	-10.8%	-27.6%	-0.4%	-2.6%
NC1=C(O)C(=O)[C@H](c2c[nH]c3ccc(OCc4ccccc4)cc23)O1	x	x	x	-5.8%[9.22 µM]	x	-3.7%[7.66 µM]
O=C(NCc1cccs1)c1cc(-c2ccc(O)cc2)on1	u	3.55µM*	u	x	u	x
CN(C)c1ccc(C(=O)OCc2ccccc2)cc1	12.3%	8.4%	23.1µM*	-0.6%	12µM*	-2.7%
O=C(NC(=S)Nc1ccccc1Br)C1CCCC1	u	15.1%	u	x	19µM*	x
Cc1c(NC(=S)NC(=O)c2sc3ccccc3c2Cl)cccc1C(=O)O	u	u	u	3.98µM*	0.757µM*	-0.9%
Cc1ccsc1/C=N/n1cnc2sc(C)c(C)c2c1=O	u	u	6.0%	21.0%	10.7µM*	-20.6%
O=C(Nc1cccc(-c2nc3ccccc3s2)c1)c1cc(=O)c2ccccc2o1	0.3%	-0.8%	12.9%	0.8%	-4.3%	2.1%
O=C(NC(=O)c1ccccc1O)c1ccc(C(F)(F)F)cc1	u	u	5.2%	x	3.01µM*	x
COc1cc(OC)c(NC(=O)c2nn(C)c3c2COc2ccccc2-3)cc1Cl	x	x	x	x	3.4%	x
C/C(=N\NC(=O)COc1ccc(C(C)(C)C)cc1)c1ccc(OC(F)F)cc1	3.4%	0.7%	-2.2%	-5.2%	u	0.5%
CN1CCN(c2ccc(-c3cc(O)c4ncccc4c3)cc2)CC1	11.8%	u	x	x	6.01µM*	x
COc1ccccc1OCc1nnc(SCC(=O)Nc2ccc(N3CCOCC3)cc2)n1C	4.4%	15.9%	0.7%	x	12µM*	x
Clc1ccccc1CN1CCN(/N=C/C=C/c2ccco2)CC1	26.6%	u	7.5%	x	23.9µM*	x
O=C(CSc1nnc(-c2ccccc2F)o1)N1CCCC1	28.7%	u	u	x	u	x
COc1ccc(-c2ccc(-c3nnn(CC(=O)N4CCOCC4)n3)cc2)cc1	3.16µM*	2.82µM*	u	u	0.379µM*	-0.3%
N#Cc1c(N2C(=O)Nc3ccccc3N2O)sc2c1CCCCCC2	8.6%	0.7%	-2.7%	18.5%	u	0.5%
Cc1ccccc1Nc1c(-c2ccsc2)nc2c(C)cccn12	x	x	x	12.6µM*	u	x
Cc1nc(NC(=O)c2ccccc2)sc1-c1csc(Nc2ccc(Cl)cc2Cl)n1	0.0%	-0.6%	-0.8%	4.3%	9.53µM*	-6.9%
c1csc(-c2nc3nc4ccccc4nc3n2Cc2ccc3c(c2)OCO3)c1	29.4%	u	-1.2%	u	2.69µM*	-8.9%
CCOc1ccc(-c2cn3ccccc3n2)cc1[N+](=O)[O-]	3.55µM*	2.24µM*	u	7.94µM*	2.69µM*	-10.9%
CC1CCCCN1C(=O)CSc1nnc(-c2ccccc2F)o1 (configuration not stated)	2.51µM*	2.51µM*	u	x	u	x
COc1ccc(-n2c(SCc3ccccc3F)nc3c([nH]c4ccccc43)c2=O)cc1	x	x	x	x	0.4%	x
SMILES	NPC1 prom act	Rab9 promoter act	ELG1 genotoxic	SMN2 splice enh	FLuc counter	Luc counter
O=C(NCCCc1ccccc1)c1cnc2n(c1=O)CCS2	u	u	20.7%	17.8µM*	u	2.5%
Cn1c(=O)[nH]c(=O)c2c1nc1n2CCN1c1ccccc1	x	x	x	2.0%	-5.9%	x
O=C(CCCN1C(=O)/C(=C/c2ccccc2Cl)SC1=S)N1CCCC1	-12.1%	-26.3%	1.3%	x	u	x
O=c1cc(-c2ccc(O)cc2)oc2cc(O[C@H]3OC(CO)C(O)C(O)C3O)cc(O)c12 (some centres not stated)	x	x	x	u	x	-0.1%
O=C(COc1ccc2oc(-c3ccco3)cc(=O)c2c1)N1CCCCC1	3.1%	3.5%	-0.8%	3.0%	16.9µM*	2.1%
Cc1ccc(Cl)cc1N1CCN(C(=O)c2ccc(NS(=O)(=O)c3c(C)noc3C)cc2)CC1	1.3%	1.6%	4.4%	-8.0%	0.4%	-6.6%
Cc1cc(C)n2c(nc3ccccc32)c1C(=O)NN	1.2%	-1.0%	7.0%	x	0.379µM*	x
COC(OC)c1ccnc(-c2ccc(OC(=O)c3ccc(F)cc3)cc2)n1	0.3%	15.4%	-4.8%	6.2%	u	4.0%
CCOC(=O)c1ccc(COc2ccc(C(C)C)cc2)o1	0.631µM*	0.501µM*	u	x	15.1µM*	x
COc1cccc(NC(=O)c2ccn(C)n2)c1	u	2.82µM*	u	14.1µM*	u	u
CCn1c(CNC(=O)c2ccc(OC)cc2)nnc1SCC(=O)Nc1ccc(OC)cc1	x	x	x	7.9%	-11.2%	x
Cc1cc(C)nc(N/N=C/c2cc(Br)ccc2O)n1	-6.1%	-6.6%	u	x	8.49µM*	x
O=C(NNC1=C(C(=O)C(F)(F)F)CCC1)c1ccccc1O	13.2%	25.7%	-23.5%	-24.2%	26.9µM*	-4.5%
COc1ccc(-n2ncc(C(=O)N3CCN(c4ncccn4)CC3)c2C2CCN(C(=O)OC(C)(C)C)CC2)cc1	x	x	x	x	0.6%	x
CCOc1ccc(C2C(C(N)=O)=C(C)Nc3nc(SCc4ccccc4)nn32)cc1 (configuration not stated)	x	x	x	2.7%	-7.0%	x
COc1ccc(C(=O)c2oc3ccccc3c2NC(=O)c2cccc(OC)c2)cc1	x	x	x	-18.2%	-2.5%	x
O=C(OCC(=O)c1c[nH]c2ccccc12)C1=COCCO1	u	3.55µM*	u	u	15.1µM*	0.5%
Cc1cc2c(c(=O)n1Cc1ccccc1)C1O[C@](c3ccsc3)(Cc3ccccc31)O2	-1.2%[1.84 µM]	-11.0%[1.84 µM]	x	x	-13.7%[11.5 µM]	x
CN(C(=O)Cn1c(=O)n(Cc2ccc(C(=O)NCc3ccc4c(c3)OCO4)cc2)c(=O)c2ccccc21)c1ccccc1	x	x	x	15.3%	-3.9%	x
